Among all 290,000 compounds or so, about 2,100 (0.72%) were called active. Roughly 4% stayed inconclusive and do not appear here. Calls come from the whole dose curve; as a rule, active = well fitted inhibition curve with a large enough effect; inconclusive = small, poorly fitted or top-dose-only effect, or effect the other way; inactive = flat fitted curve, though single readings scatter. Shown is part of a subset that was picked to be rich in actives.
target: Fructose-bisphosphate aldolase, Giardia intestinalis (strain ATCC 50803 / WB clone C6) (UniProt A8B2U2); assay: qHTS Assay for Inhibitors of Fructose-1,6-bisphosphate Aldolase from Giardia Lamblia
Sequence (A8B2U2 whole entry, looked up, natural form): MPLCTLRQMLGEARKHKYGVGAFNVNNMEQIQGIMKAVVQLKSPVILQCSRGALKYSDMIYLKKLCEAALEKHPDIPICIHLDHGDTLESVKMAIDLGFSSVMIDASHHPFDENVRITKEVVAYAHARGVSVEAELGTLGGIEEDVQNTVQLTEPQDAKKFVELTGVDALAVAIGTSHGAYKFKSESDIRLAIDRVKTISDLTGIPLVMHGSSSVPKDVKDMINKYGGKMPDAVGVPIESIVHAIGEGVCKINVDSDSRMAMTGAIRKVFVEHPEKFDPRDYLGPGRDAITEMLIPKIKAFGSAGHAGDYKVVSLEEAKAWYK

Row | SMILES | outcome
1 | N.N.[Cl][Pt][Cl] | active
